# Reference: PubChem BioAssay (EPA / NIEHS)
# Where “and” joins values, the source holds several entries; their conditions need not be identical. Equal entries are not always repeated. Inconclusive results are not listed. The source holds several records for some structures; these can differ, active in one and inactive in another. Calls of active or inactive are those of the source. How the source made its calls, unless noted: active means hit-call score of the fitted dose curve at least 0.9, where 1 is the maximum; inconclusive means response in the unintended direction; inactive means score below 0.9.
# Columns and labels:
# [1] = target: human Dopamine Transporter (DAT), SLC6A3 (gene 6531) (UniProt Q01959); test: NVS_TR_hDAT: NovaScreen (NVS) Transporter Assay for human Dopamine Transporter (DAT) (AID 2283374);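 further: activity means loss of bound radioligand signal relative to DMSO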
# How it was run: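 Test chemicals were first screened in duplicate at 25 uM, with actives retested as concentration series. Displacement of a specific radioligand from cell-free human dopamine transporter was measured after 1 h by filtration and scintillation counting.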
# [2] = target: Agonist Androgen Response Element (ARE), AR (gene 367) (UniProt P10275); test: OT_AR_ARELUC_AG_1440: Odyssey Thera (OT) 24-hour CHO-K1 Luciferase Assay for Agonist Androgen Response Element (ARE) (AID 2283379)
# How it was run: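 Agonist mode, 24 h exposure in CHO-K1 ARE-luciferase cells; values reflect luminescence induction over vehicle.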
# [3] = target: Estrogen receptor (Homo sapiens) (UniProt P03372); test: OT_ERa_GFPERaERE_0480: Odyssey Thera (OT) 8-hour HeLa Transcription Induction Assay for Estrogen Receptor (AID 2283381; active means hit-call score of the fitted dose curve at least 0.9, where 1 is the maximum; inactive means score below 0.9)
# How it was run: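 Fluorescent reporter signal, imaged by microscopy and scored with image-analysis algorithms, was taken 8 h after chemical dosing of HeLa cells; activity was fitted upward relative to DMSO.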
# [4] = target: Estrogen receptor (Homo sapiens) (UniProt P03372); test: OT_ERa_GFPERaERE_0120: Odyssey Thera (OT) 2-hour HeLa Transcription Induction Assay for Estrogen Receptor (AID 2283382)
# How it was run: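 HeLa, 384-well, 2 h chemical exposure; GFP reporter induction (ERE), fluorescence microscopy; high content image analysis; positive fitting direction vs DMSO.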
# [5] = target: Bile acid receptor (Homo sapiens) (UniProt Q96RI1); test: OT_FXR_FXRSRC1_0480: Odyssey Thera (OT) 8-hour HEK293T Protein-Complementation Assay for Farnesoid X receptor/SRC-1 Co-activator (AID 2283383)
# How it was run: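 Human kidney HEK293T cells carried FXR/SRC-1 fragment-complementation constructs. Compounds were added and incubated 8 h. Reporter reassembly upon receptor–co-activator interaction was then quantified by fluorescence, with curves fitted in the positive direction relative to DMSO.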
# [6] = target: Bile acid receptor (Homo sapiens) (UniProt Q96RI1); test: OT_FXR_FXRSRC1_1440: Odyssey Thera (OT) 24-hour HEK293T Protein-Complementation Assay for Farnesoid X receptor/SRC-1 Co-activator (AID 2283384)
# How it was run: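 Compounds are applied to human kidney HEK293T cells expressing bait and prey fused to reporter protein fragments; after 24 h, reconstituted reporter fluorescence is measured. Activity is fitted as signal gain over DMSO.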
# [7] = target: Retinoic acid receptor RXR-alpha (Homo sapiens) (UniProt P19793); test: OT_NURR1_NURR1RXRa_0480: Odyssey Thera (OT) 8-hour HEK293T Protein Complementation Assay for Nurr1/retinoid X receptor (RXR) (AID 2283385)
# How it was run: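 8 h compound exposure, HEK293T; Nurr1/RXRα fragment complementation; fluorescence intensity; positive fitting direction vs DMSO baseline.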
# [8] = target: Retinoic acid receptor RXR-alpha (Homo sapiens) (UniProt P19793); test: OT_NURR1_NURR1RXRa_1440: Odyssey Thera (OT) 24-hour HEK293T Protein Complementation Assay for Nurr1/retinoid X receptor (RXR) (AID 2283386)
# How it was run: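 Interaction of Nurr1 with RXRα brings fused reporter fragments together in human HEK293T cells, restoring a functional reporter. Fluorescence intensity is measured 24 h after chemical treatment, and values are analysed in the positive direction against DMSO.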
# [9] = target: Peroxisome proliferator-activated receptor gamma (Homo sapiens) (UniProt P37231); test: OT_PPARg_PPARgSRC1_0480: Odyssey Thera (OT) 8-hour Protein-Complementation Assay for Peroxisome Proliferator-activated Receptor Gamma / SRC-1 Co-activator (AID 2283387)
# How it was run: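 Split-YFP (IFP1/IFP2) PPARg/SRC-1 reporter, HEK293T, 37 °C, 5% CO2; 8 h compound; formaldehyde fix + Draq5; high-content imaging, N/C ratio, ≥350 cells/image, positive direction vs DMSO.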
# [10] = target: Peroxisome proliferator-activated receptor gamma (Homo sapiens) (UniProt P37231); test: OT_PPARg_PPARgSRC1_1440: Odyssey Thera (OT) 24-hour Protein-Complementation Assay for Peroxisome Proliferator-activated Receptor Gamma/ SRC-1 Co-activator (AID 2283388)
# How it was run: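 HEK293T cells transiently transfected with PPARg and SRC-1 fused via (Gly4Ser)2 linker to split Venus YFP fragments (IFP1/IFP2) were dosed 24 h; fixed, Draq5-stained, imaged at 488/635 nm; nuclear/cytoplasmic fluorescence ratio scored versus DMSO baseline, gain-of-signal.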
# [11] = CEETOX_H295R_OHPREG: CeeTox H295R High-throughput Steroidogenesis Assay for OH-Pregnenolone (OHPREG) (AID 2283434; active means hit-call score of the fitted dose curve at least 0.9, where 1 is the maximum; inactive means score below 0.9); conditions: actives raise or lower the signal
# How it was run: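 Hormone levels in spent medium were measured by tandem mass spectrometry following liquid-liquid extraction. Cells (H295R) had been forskolin-stimulated (10 uM, 48 h) before a 48 h chemical exposure at 0.1% DMSO, with activity fitted in both directions against DMSO.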
# [12] = CEETOX_H295R_OHPROG: CeeTox H295R High-throughput Steroidogenesis Assay for OH-Progesterone (OHPROG) (AID 2283435; active means hit-call score of the fitted dose curve at least 0.9, where 1 is the maximum; inactive means score below 0.9;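 on AC50: human adrenal H295R cells primed 48 h with 10 µM forskolin; 17alpha-hydroxyprogesterone secreted into medium measured by HPLC-MS/MS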); conditions: actives raise or lower the signal
# How it was run: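 H295R, 10 uM forskolin prestim 48 h; cmpd in 0.1% DMSO 48 h; medium MTBE-extracted, HPLC-MS/MS for OH-progesterone; 7-pt std curve; bidirectional fit vs DMSO; MTT viability, chemicals diluted until viability >/=70%.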
# [13] = CEETOX_H295R_ANDR: CeeTox H295R High-throughput Steroidogenesis Assay for Androstenedione (ANDR) (AID 2283436; active means hit-call score of the fitted dose curve at least 0.9, where 1 is the maximum; inactive means score below 0.9;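 further: human H295R adrenal cells exposed for 48 h with androstenedione measured in medium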); conditions: actives raise or lower the signal
# How it was run: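 Read-out is androstenedione secreted into medium, measured by tandem mass spectrometry after liquid-liquid extraction. Cells were H295R, dosed for 48 h per modified OECD 456; activity fitted in both directions relative to DMSO.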
# [14] = CEETOX_H295R_11DCORT: CeeTox H295R High-throughput Steroidogenesis Assay for 11-Deoxycortisol (11DCORT) (AID 2283432; active means hit-call score of the fitted dose curve at least 0.9, where 1 is the maximum; inactive means score below 0.9;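 on AC50: human adrenal H295R cells prestimulated with 10 µM forskolin for 48 h; 11-deoxycortisol secreted into the medium measured by LC-MS/MS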); conditions: actives raise or lower the signal
# How it was run: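 Steroidogenesis in human H295R cells: 48 h chemical exposure after forskolin priming, 11-deoxycortisol measured by LC-MS/MS.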
# [15] = CEETOX_H295R_CORTIC: CeeTox H295R High-throughput Steroidogenesis Assay for Corticosterone (CORTIC) (AID 2283437; active means hit-call score of the fitted dose curve at least 0.9, where 1 is the maximum; inactive means score below 0.9;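 further: corticosterone secreted into medium quantified by mass spectrometry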); conditions: actives raise or lower the signal
# How it was run: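 Corticosterone secreted into medium is measured by reverse-phase HPLC with tandem MS following liquid-liquid extraction. Cells are forskolin-stimulated (10 uM, 48 h) before 48 h test exposure; activity fitted in both directions against DMSO.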
# [16] = CEETOX_H295R_CORTISOL: CeeTox H295R High-throughput Steroidogenesis Assay for Cortisol (AID 2283438; active means hit-call score of the fitted dose curve at least 0.9, where 1 is the maximum; inactive means score below 0.9;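 further: cortisol secreted into medium quantified by LC-MS/MS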); conditions: actives raise or lower the signal
# How it was run: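 Forskolin 10 uM 48 h prestim → test cmpd in DMSO (0.1% final) 48 h → medium MTBE-extracted → LC-MS/MS cortisol vs 7-pt std curve. Gain/loss of signal fitted vs DMSO. MTT viability in same wells.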
# [17] = target: human Norepinephrine Transporter (NET), SLC6A2 (gene 6530) (UniProt P23975); test: NVS_TR_hNET: NovaScreen (NVS) Transporter Assay for human Norepinephrine Transporter (NET) (AID 2283377);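 further: cell-free membrane protein extracted from CHO cells expressing human NET; displacement of radioligand from human NET seen as loss of scintillation signal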
# How it was run: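 Scintillation counts of filter-retained radioligand served as the readout, taken 1 h post-dosing in a cell-free CHO-derived system. Test chemicals ran first at 25 uM in duplicate; confirmed hits were retested across concentrations.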
# [18] = target: rat Serotonin Transporter (SERT), Slc6a4 (gene 25553) (UniProt P31652); test: NVS_TR_rSERT: NovaScreen (NVS) Transporter Assay for rat Serotonin Transporter (SERT) (AID 2283375)
# How it was run: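 Rat forebrain membranes were incubated with test chemical for 1 hour; radioligand binding to SERT was measured by filter-based scintillation counting. Primary screen ran in duplicate at 25 uM, with actives followed up in concentration series; DMSO served as negative control.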
# [19] = target: mouse Estrogen Receptor alpha (Era), Esr1 (gene 13982) (UniProt P19785); test: NVS_NR_mERa: NovaScreen (NVS) Nuclear Receptor Binding Assay for mouse Estrogen Receptor alpha (Era) (AID 2283378);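 further: hit means loss of bound radioligand signal relative to DMSO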
# How it was run: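 Cell-free radioligand binding with extracted mouse Era protein; competitive displacement of radiolabelled ligand, read by filter-based scintillation counting 18 hours after dosing. Loss of signal versus DMSO baseline taken as binding; single screening concentration 25 uM, actives followed in concentration series.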
# [20] = target: Norway rat Vesicular Monoamine Transporter (VMAT2), neurotransmitter transporter, Slc18a2 (gene 25549) (UniProt Q01827); test: NVS_TR_rVMAT2: NovaScreen (NVS) Transporter Assay for Norway rat Vesicular Monoamine Transporter (VMAT2), neurotransmitter transporter (AID 2283376);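 further: actives lower the bound radioligand signal below the DMSO level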
# How it was run: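 Tissue: rat forebrain extract. Format: competitive radioligand binding, cell-free. Timepoint: 1 h. Readout: filter radiodetection/scintillation. Screen: 25 uM in duplicate, then concentration series for actives. Baseline: DMSO.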
# human Dopamine Transporter (DAT), SLC6A3 (gene 6531), sequence (Q01959 whole entry, looked up): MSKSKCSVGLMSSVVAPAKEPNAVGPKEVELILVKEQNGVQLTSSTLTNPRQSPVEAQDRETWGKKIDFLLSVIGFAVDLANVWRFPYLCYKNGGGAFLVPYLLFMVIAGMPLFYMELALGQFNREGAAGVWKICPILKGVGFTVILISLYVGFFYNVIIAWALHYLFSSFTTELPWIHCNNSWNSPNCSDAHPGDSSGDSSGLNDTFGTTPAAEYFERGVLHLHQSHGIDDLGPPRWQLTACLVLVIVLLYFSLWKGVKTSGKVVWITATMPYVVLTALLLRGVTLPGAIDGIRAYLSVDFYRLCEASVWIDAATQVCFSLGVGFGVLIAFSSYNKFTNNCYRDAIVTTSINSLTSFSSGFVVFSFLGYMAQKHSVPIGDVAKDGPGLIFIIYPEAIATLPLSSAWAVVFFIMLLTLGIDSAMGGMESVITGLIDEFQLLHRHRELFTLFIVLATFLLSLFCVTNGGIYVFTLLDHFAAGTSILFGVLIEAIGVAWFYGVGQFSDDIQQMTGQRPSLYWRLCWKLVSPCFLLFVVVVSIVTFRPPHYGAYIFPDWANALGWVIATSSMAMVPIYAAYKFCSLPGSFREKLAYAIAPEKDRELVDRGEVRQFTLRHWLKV
# Bile acid receptor (Homo sapiens), sequence (Q96RI1 whole entry, looked up, the tested form may be a part): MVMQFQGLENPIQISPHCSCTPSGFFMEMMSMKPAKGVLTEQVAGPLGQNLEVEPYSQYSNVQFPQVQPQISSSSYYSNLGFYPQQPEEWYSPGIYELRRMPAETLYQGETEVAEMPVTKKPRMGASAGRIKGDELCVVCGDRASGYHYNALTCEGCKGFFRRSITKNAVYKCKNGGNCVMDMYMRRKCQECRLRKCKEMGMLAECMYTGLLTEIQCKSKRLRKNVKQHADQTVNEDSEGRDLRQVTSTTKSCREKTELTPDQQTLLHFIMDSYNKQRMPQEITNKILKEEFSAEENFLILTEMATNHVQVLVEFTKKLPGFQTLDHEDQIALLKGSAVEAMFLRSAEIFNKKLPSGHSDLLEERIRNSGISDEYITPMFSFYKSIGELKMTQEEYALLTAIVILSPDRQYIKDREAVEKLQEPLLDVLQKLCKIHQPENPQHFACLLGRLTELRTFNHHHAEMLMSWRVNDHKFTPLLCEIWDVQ
# Estrogen receptor (Homo sapiens), sequence (P03372 whole entry, looked up): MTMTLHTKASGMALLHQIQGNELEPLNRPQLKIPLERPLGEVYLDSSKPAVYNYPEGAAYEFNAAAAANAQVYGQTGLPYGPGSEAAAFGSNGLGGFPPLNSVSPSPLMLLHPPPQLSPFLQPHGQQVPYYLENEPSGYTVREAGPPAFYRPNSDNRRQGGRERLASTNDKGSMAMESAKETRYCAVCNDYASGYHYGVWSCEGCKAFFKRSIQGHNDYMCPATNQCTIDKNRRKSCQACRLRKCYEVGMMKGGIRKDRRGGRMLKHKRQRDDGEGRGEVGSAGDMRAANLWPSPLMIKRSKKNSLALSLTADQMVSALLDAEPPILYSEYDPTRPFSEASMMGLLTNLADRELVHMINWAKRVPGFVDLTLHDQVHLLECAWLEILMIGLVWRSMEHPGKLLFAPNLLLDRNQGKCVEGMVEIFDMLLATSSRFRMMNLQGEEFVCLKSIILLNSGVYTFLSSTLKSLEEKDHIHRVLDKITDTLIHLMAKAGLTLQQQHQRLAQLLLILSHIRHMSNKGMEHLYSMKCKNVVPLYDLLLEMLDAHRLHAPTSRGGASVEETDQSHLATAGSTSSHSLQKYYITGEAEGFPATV
# Agonist Androgen Response Element (ARE), AR (gene 367), sequence (P10275 whole entry, looked up): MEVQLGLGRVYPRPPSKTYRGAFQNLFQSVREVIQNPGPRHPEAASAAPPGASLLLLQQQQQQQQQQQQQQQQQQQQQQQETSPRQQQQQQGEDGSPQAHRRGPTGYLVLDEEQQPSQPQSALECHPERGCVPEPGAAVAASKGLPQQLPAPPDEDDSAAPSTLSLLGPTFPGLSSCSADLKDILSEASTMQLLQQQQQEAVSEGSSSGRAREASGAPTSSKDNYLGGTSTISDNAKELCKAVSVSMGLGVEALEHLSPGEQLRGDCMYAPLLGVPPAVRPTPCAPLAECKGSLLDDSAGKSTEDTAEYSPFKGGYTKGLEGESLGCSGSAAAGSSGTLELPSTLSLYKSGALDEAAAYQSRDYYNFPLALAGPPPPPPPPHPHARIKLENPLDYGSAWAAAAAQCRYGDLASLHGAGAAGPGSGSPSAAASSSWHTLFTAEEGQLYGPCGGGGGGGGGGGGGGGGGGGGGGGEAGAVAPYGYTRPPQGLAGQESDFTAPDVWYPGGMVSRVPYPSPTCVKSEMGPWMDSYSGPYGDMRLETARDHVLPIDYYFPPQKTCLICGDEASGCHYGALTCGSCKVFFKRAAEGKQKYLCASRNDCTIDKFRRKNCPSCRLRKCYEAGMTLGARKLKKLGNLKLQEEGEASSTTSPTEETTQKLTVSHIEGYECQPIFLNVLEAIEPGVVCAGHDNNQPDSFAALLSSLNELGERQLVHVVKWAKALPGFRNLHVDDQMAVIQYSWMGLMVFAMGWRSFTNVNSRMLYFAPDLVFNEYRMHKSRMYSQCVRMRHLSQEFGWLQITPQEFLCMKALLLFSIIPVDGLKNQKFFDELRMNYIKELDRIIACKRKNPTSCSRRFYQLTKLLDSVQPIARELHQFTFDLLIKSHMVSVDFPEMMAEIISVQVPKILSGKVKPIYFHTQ
# Peroxisome proliferator-activated receptor gamma (Homo sapiens), sequence (P37231 whole entry, looked up, the tested form may be a part): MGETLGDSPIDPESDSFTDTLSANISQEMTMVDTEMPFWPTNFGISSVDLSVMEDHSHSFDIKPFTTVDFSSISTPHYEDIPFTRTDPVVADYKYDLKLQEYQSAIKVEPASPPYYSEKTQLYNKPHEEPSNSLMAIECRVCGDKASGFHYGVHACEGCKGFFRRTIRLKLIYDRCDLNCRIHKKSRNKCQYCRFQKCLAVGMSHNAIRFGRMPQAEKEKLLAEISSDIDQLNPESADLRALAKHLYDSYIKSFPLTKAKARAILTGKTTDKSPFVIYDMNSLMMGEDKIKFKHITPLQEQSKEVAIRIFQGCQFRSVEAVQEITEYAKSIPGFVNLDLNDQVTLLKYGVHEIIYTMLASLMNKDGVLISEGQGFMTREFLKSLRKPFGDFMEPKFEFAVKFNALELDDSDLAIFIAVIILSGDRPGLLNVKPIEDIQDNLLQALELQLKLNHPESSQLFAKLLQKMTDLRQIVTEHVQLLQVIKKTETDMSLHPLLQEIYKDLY
# Retinoic acid receptor RXR-alpha (Homo sapiens), sequence (P19793 whole entry, looked up, the tested form may be a part): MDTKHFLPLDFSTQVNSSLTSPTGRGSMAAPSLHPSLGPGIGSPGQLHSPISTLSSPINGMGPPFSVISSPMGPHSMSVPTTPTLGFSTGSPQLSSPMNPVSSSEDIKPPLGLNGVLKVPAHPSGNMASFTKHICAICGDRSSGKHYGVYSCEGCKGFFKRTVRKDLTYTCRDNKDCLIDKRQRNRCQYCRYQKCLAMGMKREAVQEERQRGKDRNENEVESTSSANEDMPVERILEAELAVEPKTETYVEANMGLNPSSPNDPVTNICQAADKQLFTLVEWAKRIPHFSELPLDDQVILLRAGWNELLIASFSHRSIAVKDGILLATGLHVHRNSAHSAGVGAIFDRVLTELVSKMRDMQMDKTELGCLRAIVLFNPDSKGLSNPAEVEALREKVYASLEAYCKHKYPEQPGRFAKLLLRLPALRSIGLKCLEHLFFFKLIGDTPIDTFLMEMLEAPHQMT
# human Norepinephrine Transporter (NET), SLC6A2 (gene 6530), sequence (P23975 whole entry, looked up): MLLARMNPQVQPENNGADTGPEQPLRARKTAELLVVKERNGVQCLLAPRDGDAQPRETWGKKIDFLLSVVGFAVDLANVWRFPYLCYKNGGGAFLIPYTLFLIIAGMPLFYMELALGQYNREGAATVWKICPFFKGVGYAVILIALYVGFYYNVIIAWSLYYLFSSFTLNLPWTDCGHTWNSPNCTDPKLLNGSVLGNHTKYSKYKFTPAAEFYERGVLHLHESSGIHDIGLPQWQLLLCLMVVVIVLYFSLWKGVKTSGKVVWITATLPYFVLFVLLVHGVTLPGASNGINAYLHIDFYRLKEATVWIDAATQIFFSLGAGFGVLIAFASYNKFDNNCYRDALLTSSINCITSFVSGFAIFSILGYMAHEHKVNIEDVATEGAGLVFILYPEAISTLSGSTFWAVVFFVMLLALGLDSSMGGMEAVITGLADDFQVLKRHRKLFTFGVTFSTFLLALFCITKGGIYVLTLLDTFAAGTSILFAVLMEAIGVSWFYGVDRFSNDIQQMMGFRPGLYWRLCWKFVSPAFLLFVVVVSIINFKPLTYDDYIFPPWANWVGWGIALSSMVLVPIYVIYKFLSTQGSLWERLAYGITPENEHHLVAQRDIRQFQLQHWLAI
# Norway rat Vesicular Monoamine Transporter (VMAT2), neurotransmitter transporter, Slc18a2 (gene 25549), sequence (Q01827 whole entry, looked up): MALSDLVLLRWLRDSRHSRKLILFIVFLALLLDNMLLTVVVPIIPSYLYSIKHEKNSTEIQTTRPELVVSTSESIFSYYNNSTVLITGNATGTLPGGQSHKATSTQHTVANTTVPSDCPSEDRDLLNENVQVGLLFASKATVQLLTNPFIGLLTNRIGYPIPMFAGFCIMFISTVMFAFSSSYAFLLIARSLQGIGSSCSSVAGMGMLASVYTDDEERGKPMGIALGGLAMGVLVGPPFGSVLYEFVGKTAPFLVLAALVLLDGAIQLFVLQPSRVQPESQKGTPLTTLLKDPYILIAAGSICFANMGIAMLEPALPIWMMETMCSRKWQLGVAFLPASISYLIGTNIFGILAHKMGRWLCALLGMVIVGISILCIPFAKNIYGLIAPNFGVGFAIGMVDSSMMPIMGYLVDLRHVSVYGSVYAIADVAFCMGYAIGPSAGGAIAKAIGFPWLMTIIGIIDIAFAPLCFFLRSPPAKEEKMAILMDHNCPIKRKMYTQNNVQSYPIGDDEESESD
compound,measurement,setting,value
CCCN(CCC)c1c([N+](=O)[O-])cc(C(F)(F)F)cc1[N+](=O)[O-],AC50,[1],25 µM (active)
same,outcome,[2],inactive
same,outcome,[3],inactive
same,outcome,[4],inactive
same,AC50,[5],30.7 µM (active)
same,outcome,[6],inactive
same,outcome,[7],inactive
same,outcome,[8],inactive
same,outcome,[9],inactive
same,outcome,[10],inactive
same,outcome,[11],inactive
same,outcome,[12],inactive
same,outcome,[13],inactive
CC1(C)C(C=C(Cl)Cl)C1C(=O)OC(C#N)c1ccc(F)c(Oc2ccccc2)c1 (centres undefined),AC50,[1],2.03 µM (active)
same,outcome,[3],inactive
same,outcome,[4],inactive
same,outcome,[7],inactive
same,outcome,[9],inactive
same,outcome,[10],inactive
same,outcome,[14],inactive
same,outcome,[11],inactive
same,outcome,[12],inactive
same,outcome,[15],inactive
same,outcome,[16],inactive
CC[C@H](C)[C@H]1O[C@]2(C=C[C@@H]1C)C[C@@H]1C[C@@H](C/C=C(\C)[C@@H](O[C@H]3C[C@H](OC)[C@@H](O[C@H]4C[C@H](OC)[C@@H](O)[C@H](C)O4)[C@H](C)O3)[C@@H](C)/C=C/C=C3\CO[C@@H]4[C@H](O)C(C)=C[C@@H](C(=O)O1)[C@]34O)O2 (tested in a mixture with another compound),AC50,[1],11.3 µM (active)
same,AC50,[17],5.03 µM (active)
same,outcome,[3],inactive
same,outcome,[4],inactive
same,AC50,[7],7.4 µM (active)
same,outcome,[7],inactive
same,AC50,[8],9.87 µM (active)
same,outcome,[8],inactive
same,outcome,[9],inactive
same,outcome,[10],inactive
same,outcome,[14],inactive
same,outcome,[11],inactive
same,outcome,[12],inactive
same,outcome,[15],inactive
same,outcome,[16],inactive
CCC(C)(C)C(=O)OC1=C(c2ccc(Cl)cc2Cl)C(=O)OC12CCCCC2,outcome,[1],inactive
same,outcome,[2],inactive
same,outcome,[3],inactive
same,outcome,[4],inactive
same,AC50,[5],47.5 µM (active)
same,AC50,[6],41 µM (active)
same,outcome,[7],inactive
same,AC50,[8],33 µM (active) and 70.8 µM (active)
same,AC50,[9],16 µM (active)
same,outcome,[9],inactive
same,AC50,[10],38.7 µM (active) and 50 µM (active)
same,AC50,[14],1.11 µM (active)
same,outcome,[11],inactive
same,AC50,[12],2.29 µM (active)
same,outcome,[13],inactive
same,outcome,[15],inactive
same,outcome,[16],inactive
COP(=S)(OC)Oc1ccc([N+](=O)[O-])cc1,AC50,[1],25 µM (active)
same,AC50,[18],12.6 µM (active)
same,outcome,[19],inactive
same,outcome,[3],inactive
same,outcome,[4],inactive
same,AC50,[5],36.8 µM (active)
same,AC50,[6],50 µM (active)
same,outcome,[7],inactive
same,outcome,[8],inactive
same,outcome,[9],inactive
same,outcome,[10],inactive
same,outcome,[11],inactive
same,AC50,[12],3.28 µM (active)
O=C(Nc1ccccc1)Nc1cnns1,AC50,[20],5.31 µM (active)
same,outcome,[3],inactive
same,outcome,[4],inactive
same,outcome,[6],inactive
same,outcome,[9],inactive
same,outcome,[10],inactive
O=S1OCC2C(CO1)C1(Cl)C(Cl)=C(Cl)C2(Cl)C1(Cl)Cl (centres undefined),AC50,[1],10.9 µM (active)
same,outcome,[3],inactive
same,outcome,[4],inactive
same,AC50,[5],39.2 µM (active)
same,outcome,[9],inactive
same,outcome,[10],inactive
N#CN,AC50,[17],13 µM (active)
same,outcome,[3],inactive
same,outcome,[4],inactive
same,outcome,[7],inactive
same,outcome,[9],inactive
same,outcome,[10],inactive
Cc1[nH]c(=O)n(C(C)(C)C)c(=O)c1Cl,outcome,[2],inactive
same,outcome,[3],inactive
same,outcome,[4],inactive
same,outcome,[5],inactive
same,outcome,[6],inactive
same,outcome,[7],inactive
same,outcome,[8],inactive
same,outcome,[9],inactive
same,outcome,[10],inactive
CCN(CC)C(=O)SCc1ccc(Cl)cc1,AC50,[1],7.71 µM (active)
same,outcome,[3],inactive
same,outcome,[4],inactive
same,AC50,[5],40 µM (active)
same,outcome,[6],inactive
same,outcome,[7],inactive
same,outcome,[9],inactive
same,outcome,[10],inactive
same,AC50,[14],24.6 µM (active)
same,AC50,[11],19.3 µM (active)
same,outcome,[12],inactive
same,outcome,[15],inactive
same,outcome,[16],inactive
